# Measured values: the supplement of paper PMC10941209
# Tested on: HFF
# Assay: cell viability relative to DMSO control; higher = less cytotoxic
# Details: 1 µM; 72 h
# Description: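 Single-dose cytotoxicity screen of the MMV Pandemic Response Box at 1 uM on human foreskin fibroblasts (HFF), 72 h at 37 C. Viability measured by MTT (OD 550 nm) and normalised to the DMSO control (% survival).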
row,SMILES,cell viability
1,CN(C)[C@@H]1C(=O)C(C(N)=O)=C(O)[C@@]2(O)C(=O)C3=C(O)c4c(O)c(NC(=O)CN5CCCC5)cc(F)c4C[C@H]3C[C@@H]12,66%
2,COC(=O)Nc1nc2c(C)cccc2[nH]1,69.3%
3,Nc1nc2c(ncn2COCCO)c(=O)[nH]1,68.8%
4,Cc1ccc(S(=O)(=O)Nc2cccc3cccnc23)cc1,84.2%
5,O=c1[nH]cnc2c1ncn2[C@H]1CC[C@@H](CO)O1,72.2%
6,COc1cc(NC(=O)CN2C(=O)NC(c3ccccc3)(c3ccccc3)C2=O)cc(OC)c1,61%
7,COc1ccc(OCc2ccc(COc3c(Cl)cccc3Cl)cc2)c(Cl)c1,60.4%
8,O=C(O)c1cc(-c2ccc(Br)cc2)nc2ccc(Cl)cc12,57.6%
9,CCCCCCCCC(CP(=O)(O)C(C)N)C(=O)O (stereo not given),61.8%
10,C[C@H](NC(CC(=O)c1ccccc1C(F)(F)F)C(=O)O)c1ccccc1 (stereo not given in full),63.6%
11,COc1ccc(NS(=O)(=O)c2ccc(Cl)s2)cn1,72.2%
12,O=C(CSc1nnc(Br)n1-c1ccc(C2CC2)c2ccccc12)Nc1ccc(C(=O)O)cc1Cl,66.5%
13,Fc1ccc(-c2nc(-c3c[nH]c4ccc(Br)cc34)[nH]c2-c2ccc(F)cc2)cc1,67.2%
14,COc1ccc(SC(=O)N[C@H](CCC(=O)O)C(=O)O)cc1,59.7%
15,COc1cc(Cc2cnc(N)nc2N)c2c(c1OC)OC(C1CC1)C=C2 (stereo not given),74.3%
16,Nc1cccc(-c2nc(N)nc(NC3Cc4ccccc4C3)n2)c1,68.2%
17,O=C(Nc1nnc(-c2ccccc2)o1)c1ccc(F)cc1,65.2%
18,Nc1nc(Nc2ccc3nc(-c4ccc(F)cc4)cc(N)c3c2)cc(-c2ccccc2)n1,78.1%
19,COc1cc(C2C3=C(CC(C)(C)CC3=O)Nc3ccccc3N2C(C)=O)ccc1OCc1ccccc1 (stereo not given),67.1%
20,COc1cc(Cc2cc(N)nc(N)n2)cc(OC)c1OC,65.1%

row,SMILES,cell viability
1,COc1ccc(C2CNC(=O)C2)cc1OC1CCCC1 (stereo not given),69.5%
2,C[C@@H](c1nc(-c2ccc(C#N)cc2)cs1)[C@](O)(Cn1cncn1)c1ccc(F)cc1F,62.9%
3,OC1O[C@H](CSc2ccc(F)cc2)[C@@H](O)[C@H]1O (stereo not given in full),67.7%
4,C[C@H](c1cccc2ccccc12)N(C)Cc1ccccc1,65.7%
5,Cn1cncc1[C@@](N)(c1ccc(Cl)cc1)c1ccc2c(c1)c(-c1cccc(Cl)c1)cc(=O)n2C,61.1%
6,c1ccc(-c2nnc3c4ccccc4c(N4CCNCC4)nn23)cc1,73.2%
7,O=C(O)CSc1cc(NS(=O)(=O)c2cccc3cccnc23)c2ccccc2c1O,59.6%
8,O=C(Nc1ccc(Cl)c(C(F)(F)F)c1)C(CCCl)C(=O)Nc1ccc(Cl)c(C(F)(F)F)c1,79%
9,C[C@@H]1O[C@@H]1P(=O)(O)O,65%
10,Cc1ccn2c(C(=O)NCc3ccccc3)c(C)nc2c1,66.8%
11,CCc1cc(Cc2cnc(N)nc2N)cc2c1N(C)CCC2C (stereo not given),71.9%
12,N#C/C(=C1/SC[C@H](c2ccc(Cl)cc2Cl)S1)n1ccnc1,74.7%
13,C/C(=N\NC(=O)C1CC1c1ccccc1)c1ccc(NC(=O)c2ccco2)cc1 (stereo not given),60%
14,CO[C@@]1(NC(=O)Cc2cccs2)C(=O)N2C(C(=O)O)=C(COC(N)=O)CS[C@@H]21,63.7%
15,COc1ccc(NC(=O)CC2Sc3ncnn3C2=O)cc1 (stereo not given),73.4%
16,Cc1onc(-c2ccccc2)c1-c1ccc(S(N)(=O)=O)cc1,66.8%
17,O=c1cc(NCCCN[C@@H]2CCOc3c(Br)cc(Br)cc32)[nH]c2ccsc12,79.4%
18,CCC[C@@H]1C[C@@H](C(=O)N[C@@H]([C@H]2O[C@H](SC)[C@H](O)[C@@H](O)[C@H]2O)[C@H](C)Cl)N(C)C1,66.8%
19,O=C(NCc1ccc2c3c(cccc13)C(=O)N2)c1cccs1,62.2%
20,N[C@H](CCC(=O)N[C@@H](Cc1c[nH]c2ccccc12)C(=O)O)C(=O)O,61.9%
